Measurements: PubChem BioAssay (NCATS)
Records with an inconclusive call do not appear. Active and inactive are the calls of the source. Unless noted, calls come from the whole dose curve; as a rule, active = well fitted curve in the direction sought with a large enough effect; inconclusive = small, poorly fitted or top-dose-only effect, or another doubt; inactive = no such curve, though single readings can be large; an effect the other way counts as inactive or inconclusive.

Columns and labels:
[1] = Cell Viability - BJ (AID 421; calls by dose curve;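 note: potency is the fitted concentration of half-maximal effect; cells exposed to compound for 40 hours at 37 °C before readout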); conditions: BJ fibroblast viability, qHTS
Summary of the method: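 Cytotoxicity as drop in intracellular ATP (CellTiter-Glo, 20 min RT) after 40 hr compound exposure of BJ fibroblasts at 37 °C. Titrations scaled between DMSO and 100 uM tamoxifen, Hill-fitted for AC50.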

[2] = Cell Viability - Jurkat (AID 426;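 active = dose-dependent loss of cell ATP signal giving a full or clear fitted curve, ranked by lower potency value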; note: potency is the fitted concentration of half-maximal effect); conditions: qHTS
Summary of the method: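 Seed 5000 Jurkat E6-1 cells/well; add compound; incubate 40 hr at 37 °C; add CellTiter-Glo; wait 20 min at room temperature; read luminescence. Fit concentration-response with Hill equation for AC50.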

[3] = Cell Viability - Hek293 (AID 427;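 active = compounds whose dose-response curve shows a full or clear partial loss of cell viability, called from curve shape rather than a numeric limit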;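 note: potency is the fitted concentration of half-maximal effect; cells exposed to compound for 40 hours at 37 °C before reading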); conditions: qHTS
Summary of the method: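 Luminescent ATP content (CellTiter-Glo, 20 min at room temperature) was measured after a 40 hr, 37 °C compound exposure of HEK293 cells. AC50 values came from Hill-equation fits of qHTS concentration-response data normalized to DMSO and 100 uM tamoxifen.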

[4] = Cell Viability - HepG2 (AID 433; calls by dose curve;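 note: potency is the fitted concentration of half-maximal effect; potency for ATP loss meaning cytotoxicity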); conditions: qHTS
Summary of the method: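 HepG2 cells, 1500 per well, treated 40 hr at 37 °C in complete medium; viability from intracellular ATP by CellTiter-Glo luminescence. Normalized to DMSO and 100 uM tamoxifen; AC50 from Hill fit of qHTS concentration-response.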

[5] = Cell Viability - MRC5 (AID 434; calls by dose curve;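 note: potency is the fitted concentration of half-maximal effect; potency reflects cytotoxicity seen as loss of intracellular ATP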); conditions: MRC5 lung fibroblast viability, qHTS
Summary of the method: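 MRC5 normal human lung fibroblasts (1500/well) were treated with compounds for 40 hr at 37 °C in complete medium, and viable cells were measured as intracellular ATP by CellTiter-Glo luminescence. AC50 came from Hill fits, normalized to DMSO and 100 uM tamoxifen.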

[6] = Cell Viability - SK-N-SH (AID 435; calls by dose curve;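 note: potency is the fitted concentration of half-maximal effect; compound exposure lasted 40 h at 37 °C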); conditions: SK-N-SH neuroblastoma cell viability qHTS
Summary of the method: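 SK-N-SH neuroblastoma cells (1500/well) treated 40 h at 37 °C in complete medium; viability read as cellular ATP by CellTiter-Glo luminescence. Normalized to DMSO and 100 uM tamoxifen; AC50 from Hill fits of qHTS concentration-response.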

[7] = Cell Viability - N2a (AID 540); conditions: N2a mouse neuroblastoma cell viability; at 92.2 µM (top of the series);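 note: plate controls were DMSO alone for no effect and tamoxifen control for full effect; nearly all actives have a fitted effect of over 45% in size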
Summary of the method: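 First, 1500 N2a cells per well incubate 5 hr at 37 °C; next, compounds are added and incubated 40 hr at 37 °C; finally CellTiter-Glo is added and luminescence read after 20 min, with AC50 derived by Hill modeling.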

[8] = Cell Viability - HUV-EC-C (AID 542); note: % is set by controls: 0 for no effect and ±100 for the full control effect; nearly all actives have a fitted effect of over 35% in size
Summary of the method: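 Decrease in cellular ATP, quantified by luciferase luminescence, reflects toxicity in normal human vascular endothelial HUV-EC-C cells given compound for 40 hr in complete culture medium. Values are AC50s from concentration-response curves.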

[9] = Cell Viability - H-4-II-E (AID 543); note: % is set by controls: 0 for no effect and ±100 for the full control effect; nearly all actives have a fitted effect of over 35% in size
Summary of the method: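 Here, cytotoxicity is measured in the rat hepatoma line H-4-II-E as loss of intracellular ATP after 40 hr compound treatment, detected by luciferase luminescence.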

[10] = Cell Viability - SH-SY5Y (AID 544);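 note: 0% = DMSO alone and -100% = 100 µM tamoxifen; nearly all actives have a fitted effect of over 55% in size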
Summary of the method: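 Cytotoxicity is scored as a concentration-dependent fall in intracellular ATP in human SH-SY5Y cells treated 40 hr in complete culture medium. Potency is expressed as AC50 from a Hill equation fit.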

[11] = Cell Viability - Renal Proximal Tubule (AID 545);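 note: 0% = DMSO only and -100% = 100 µM tamoxifen; nearly all actives have a fitted effect of over 40% in size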
Summary of the method: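 Rat renal proximal tubule primary cells, 1000/well, exposed to compounds for 40 hr at 37 °C in complete medium; cellular ATP read by CellTiter-Glo luminescence. AC50 from concentration-response fitted with standard Hill equation.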

[12] = Cell Viability - Mesenchymal (AID 546);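 note: cells exposed to compound for 40 hours before reading; 0% = DMSO only and -100% = 100 µM tamoxifen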
Summary of the method: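 Normal human renal glomerulus-derived kidney mesenchymal cells, 1000 per well in complete medium, were treated with compounds for 40 hr at 37 °C. Viability was read as intracellular ATP by CellTiter-Glo luminescence; AC50 values came from Hill-equation fits of qHTS concentration-response data.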

[13] = Cellular Toxicity (caspase-3) HepG2 (AID 654);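 note: cells exposed to compound for 16 hours before reading; 0% = DMSO alone and 100% = caspase signal from 100 µM tamoxifen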
Summary of the method: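 qHTS, HepG2, 1500 cells/well, complete medium; cpd 16 h 37 °C; Caspase-Glo 3/7, 20 min RT; lum. Norm: DMSO vs 100 uM tamoxifen; AC50 Hill fit.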

[14] = Cellular Toxicity (caspase-3) HUV-EC-C (AID 656);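 note: 0% = DMSO basal and 100% = 100 µM tamoxifen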
Summary of the method: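 HUV-EC-C cells (1000/well) in complete medium, compound-treated 16 h at 37 °C; caspase-3/7 activity read by Caspase-Glo 3/7 luminescence. Normalized to DMSO (basal) and 100 uM tamoxifen (100%); AC50 from Hill-equation concentration-response fits.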

[15] = Cellular Toxicity (caspase-3) SHSY5Y (AID 657)
Summary of the method: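 SH-SY5Y human neuroblastoma cells, 1500/well, exposed to compound for 16 hours at 37 °C in complete medium. Caspase-3/7 activity read by Caspase-Glo luminescence after 1 hr at room temperature, normalized to DMSO and 10 uM staurosporine; AC50 from Hill fit.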

[16] = Cellular Toxicity (caspase-3) BJ (AID 658);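 note: 0% = DMSO basal and 100% = 10 µM staurosporine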
Summary of the method: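 Luminescent aminoluciferin-substrate cleavage reports caspase 3/7 activity in normal human BJ fibroblasts after 16 hr compound exposure at 37 °C. Normalized to DMSO (basal) and 10 uM staurosporine (100%); AC50 from Hill fit of concentration-response.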

[17] = Cellular Toxicity (caspase-3) MRC-5 (AID 659);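 note: 0% = DMSO basal and 100% = 10 µM staurosporine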
Summary of the method: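 Luminescence from caspase-cleaved aminoluciferin substrate (Caspase-Glo 3/7, 1 hr RT) reports caspase 3/7 activity in MRC-5 lung fibroblasts after 16 hr compound exposure. Normalized to DMSO basal and 10 uM staurosporine as 100%; AC50 from Hill fits.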

[18] = Cellular Toxicity (caspase-3) Mesangial (AID 660);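 note: cells exposed to compound for 16 h before the caspase read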
Summary of the method: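 Concentration-response qHTS: compound-induced rise in caspase 3/7 luminescence in human mesangial cells after 16 h, normalized to DMSO and 100 uM tamoxifen controls.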

[19] = Cellular Toxicity (caspase-3) SK-N-SH (AID 661);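 note: 0% = DMSO basal and 100% = 10 µM staurosporine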
Summary of the method: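 Caspase 3/7 activation is measured as a luminescence increase from aminoluciferin released by substrate cleavage in SK-N-SH cells after 16 hr compound treatment; values are AC50 from concentration-response curves.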

[20] = Cellular Toxicity (caspase-3) H-4-II-E (AID 663);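 note: cells exposed to compound for 16 hr before readout; 0% = DMSO basal and 100% = 100 µM tamoxifen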
Summary of the method: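 Luminescence from caspase-cleaved aminoluciferin substrate, read 20 min after reagent addition, reports caspase 3/7 activation in rat H-4-II-E cells after 16 hr compound exposure. Normalized to DMSO (basal) and 100 uM tamoxifen (100%); AC50 from Hill fits.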

[21] = Cellular Toxicity (caspase-3) Hek293 (AID 664);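 note: cells exposed to compound for 16 h at 37 °C before readout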
Summary of the method: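 Activation of caspase-3/7 is measured as increased luminescence from cleaved peptide-aminoluciferin substrate in HEK293 cells treated 16 hours at 37 °C. AC50 values come from Hill-equation fits of concentration-response data.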

[22] = Cellular Toxicity (caspase-3) N2a (AID 665);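 note: compound exposure lasted 16 h at 37 °C before readout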
Summary of the method: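 Plated mouse neuroblastoma N2a cells received titrated compounds for 16 h in complete medium. Caspase activity was then detected with a peptide-aminoluciferin luminescent reagent.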

[23] = Cellular Toxicity (caspase-3) NIH 3T3 (AID 666);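 note: 0% = DMSO basal and 100% = 100 µM tamoxifen stimulation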
Summary of the method: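 Concentration-response qHTS in NIH 3T3 mouse fibroblasts scores caspase-3/7 activation as rising luminescence after 16 hr compound exposure. Signals are scaled between DMSO-only and 100 uM tamoxifen.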

[24] = Cellular Toxicity (caspase-3) Renal Proximal Tubule (AID 667);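 note: cells exposed to compound for 16 hours at 37 °C before detection; 0% = DMSO basal and 100% = 10 µM staurosporine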
Summary of the method: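 Freshly isolated primary rat kidney proximal tubule cells, 1000/well, treated 16 hr at 37 °C, then Caspase-Glo 3/7 luminescence after 1 hr. Normalized to DMSO and 10 uM staurosporine; AC50 from Hill fit.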

[25] = Cell Viability - LYMP2-001 (AID 921);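 note: 0% = DMSO only and full inhibition = tetraoctylammonium bromide control wells; nearly all actives have a fitted effect of over 70% in size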
Summary of the method: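 Human lymphoblastoid LYMP2-001 cells, 2500 per well, in complete medium, treated 24 h at 37 C. Viability from cellular ATP by CellTiter-Glo luminescence; AC50 from Hill-equation fits of qHTS concentration-response.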

[26] = MultiTox-Fluor Cytotoxicity Assay - LYMP1-001 - Dead Cells (AID 946)
Summary of the method: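 Cytotoxicity as increased dead-cell protease fluorescence (bis-AAF-R110, 485/520 nm), read 60 min after MultiTox-Fluor reagent. Human lymphoblastoid line exposed 16 h; Hill-fitted AC50, with DMSO as 0% and 15 uM tetraoctylammonium bromide as 100%.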

[27] = MultiTox-Fluor Cytotoxicity Assay - LYMP1-001 - Live Cells (AID 947);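 note: 0% = DMSO only and full inhibition = tetraoctylammonium bromide control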
[28] = Cell Viability - LYMP1-002 - Assay at 16 hr (AID 948);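 note: 0% = DMSO alone and full effect = 92 µM tetraoctylammonium bromide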
Summary of the method: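 LYMP1-002 human lymphoblastoid cells, 2500/well, were treated with compounds for 16 hr at 37 C in complete medium. Viability was read as intracellular ATP by CellTiter-Glo luminescence, and AC50 was derived from a Hill fit to concentration-response data.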

[29] = MultiTox-Fluor Cytotoxicity Assay - LYMP1-002 - Live Cells (AID 955); note: % is set by controls: 0 for no effect and ±100 for the full control effect
Summary of the method: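 Cytotoxicity in the human lymphoblastoid line LYMP1-002 is measured as loss of live-cell protease activity after 16 h treatment in complete culture medium. AC50 is derived from Hill-equation fits of qHTS concentration-response data.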

[30] = MultiTox-Fluor Cytotoxicity Assay - LYMP1-002 - Dead Cells (AID 960); note: nearly all actives have a fitted effect of over 60% in size
Summary of the method: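 Acute cytotoxicity in a human lymphoblastoid line is scored as rising dead-cell protease signal after 16 hr exposure at 37 C, measured fluorometrically (485/520).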

[31] = MultiTox-Fluor Cytotoxicity Assay - LYMP1-003 - Dead Cells (AID 961); note: nearly all actives have a fitted effect of over 70% in size
Summary of the method: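 Dead-cell protease release, detected as bis-AAF-R110 fluorescence at 485/520 nm, was measured in LYMP1-003 cells after 16 h compound treatment at 37 C. AC50 values came from Hill-modeled qHTS curves normalized to DMSO (0%) and 15 uM tetraoctylammonium bromide (100%).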

[32] = MultiTox-Fluor Cytotoxicity Assay - LYMP1-003 - Live Cells (AID 962);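 note: 0% = DMSO only and full loss = 92 µM tetraoctylammonium bromide; cytotoxic hits lower the live-cell protease signal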
Summary of the method: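 Cells plated at 2500 per well and incubated 5 hr; compounds added and incubated 16 hr at 37 C; MultiTox-Fluor reagent added for 60 min at room temperature; fluorescence of liberated AFC measured at 405/510 nm.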

[33] = Cell Viability - LYMP1-003 - Assay at 24 hr (AID 963);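 note: plate controls were DMSO only for no effect and tetraoctylammonium bromide positive control for full effect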
Summary of the method: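 Acute toxicity in LYMP1-003 lymphoblastoid cells: 24 hr compound treatment at 37 C, ATP measured with CellTiter-Glo after 30 min at room temperature. AC50 derived by fitting the Hill equation to qHTS titrations.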

[34] = Cell Viability - LYMP1-003 - Assay at 40 hr (AID 964); note: % is set by controls: 0 for no effect and ±100 for the full control effect; nearly all actives have a fitted effect of over 60% in size
Summary of the method: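 This qHTS cytotoxicity screen treats human lymphoblastoid cells (LYMP1-003) with compounds for 40 hr and quantifies cellular ATP via luciferase luminescence.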

[35] = Cell Viability - LYMP2-003 (AID 965);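 note: cells exposed to compounds for 24 h before reading; 0% = DMSO only and full effect = 92 µM tetraoctylammonium bromide; nearly all actives have a fitted effect of over 50% in size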
Summary of the method: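 Human lymphoblastoid LYMP2-003 cells, 2500/well, exposed to compounds for 24 h at 37 C in complete medium. Viability read as intracellular ATP by CellTiter-Glo luminescence; AC50 from Hill-equation fits of qHTS concentration-response data.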

[36] = Cell Viability - LYMP2-004 (AID 966);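 note: plate controls were DMSO only for no effect and tetraoctylammonium bromide control for full effect; nearly all actives have a fitted effect of over 65% in size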
Summary of the method: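 Acute toxicity is scored as a concentration-dependent drop in intracellular ATP, quantified by luciferase luminescence, in human lymphoblastoid cells exposed to compound for 24 hr. AC50 derives from Hill-equation modelling.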

[37] = Cell Viability - LYMP2-005 (AID 967);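 note: plate controls were DMSO only for no effect and 92 µM tetraoctylammonium bromide control for full effect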
Summary of the method: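 Human lymphoblastoid LYMP2-005 cells, 2,500 per well in complete medium, rested 5 h at 37C then compound-treated 24 h at 37C. Intracellular ATP read by CellTiter-Glo luminescence after 30 min at room temperature; AC50 from Hill-equation fits of concentration-response data.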

[38] = Cell Viability - LYMP2-009 (AID 968);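 note: 0% = DMSO alone and the full-kill end = tetraoctylammonium bromide at 92 µM; nearly all actives have a fitted effect of over 55% in size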
[39] = Cell Viability - LYMP2-011 (AID 969);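 note: 0% = DMSO only and full inhibition = 92 µM tetraoctylammonium bromide; nearly all actives have a fitted effect of over 60% in size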
Summary of the method: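 Acute toxicity is scored as a concentration-dependent drop in intracellular ATP of a human lymphoblastoid line after 24 hr treatment. Values are AC50s modeled with the Hill equation.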

[40] = Cell Viability - LYMP2-013 (AID 970);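 note: 0% = DMSO only and full inhibition = tetraoctylammonium bromide control; nearly all actives have a fitted effect of over 55% in size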
Summary of the method: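 Acute toxicity was measured in human lymphoblastoid cells (2500/well) exposed to compound titrations for 24 hr, with ATP luminescence (CellTiter-Glo) as read-out and AC50 fitted by Hill equation.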

[41] = Cell Viability - LYMP2-015 (AID 971)
Summary of the method: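 Acute toxicity was scored as a concentration-dependent drop in intracellular ATP in lymphoblastoid cells after 24 hr compound exposure in complete medium. Detection used CellTiter-Glo luciferase luminescence.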

[42] = Cell Viability - LYMP2-017 (AID 972)
Summary of the method: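 Steps: plate 2500 lymphoblastoid cells per well; incubate 5 hr at 37 C; add compound across a concentration series and incubate 24 hr at 37 C; add CellTiter-Glo and read luminescence after 30 min at room temperature; fit Hill curves for AC50.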

O=Cc1ccccc1
inactive: Potency [1] > 92 µM | Potency [2] > 92 µM | Potency [3] > 92 µM | Potency [4] > 92 µM | Potency [5] > 92 µM | Potency [6] > 92 µM | activity change, negative = cytotoxicity [7] 6.11% | outcome [8] | outcome [9] | outcome [10] | outcome [11] | outcome [12] | outcome [13] | outcome [14] | outcome [15] | outcome [16] | outcome [17] | outcome [18] | outcome [19] | outcome [20] | outcome [21] | outcome [22] | outcome [23] | outcome [24] | outcome [25] | Potency [26] | outcome [27] | outcome [28] | outcome [29] | Potency [30] | Potency [31] | outcome [32] | outcome [33] | Potency [34] | outcome [35] | outcome [36] | outcome [37] | outcome [38] | outcome [39] | outcome [40] | outcome [41] | outcome [42]
